A selection: hits, their analogues and other compounds. The true share with any hit is near 2.2%.
HIF activator: HIF pathway transcriptional activation; U2OS HRE-luciferase reporter, luminescence; normalized: DMSO 0%, desferrioxamine 100%; activation, % at 7.5 µM (by protocol); hit rate 0.32% among 300,000;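 active = mean activation of at least 10% of the iron chelator positive control signal, with at least half of replicates also reaching 10%; inconclusive = mean and replicate majority disagree about reaching 10%; inactive = mean and most replicates under 10%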
VLA-4 inh: inhibition in a human VLA-4 binding assay | P13612 | VLA-4 expressing cells, ligand binding flow cytometry | inhibition, % (about 7 µM as worked out from the volumes in the protocol) | hit rate 0.2% among 330,000 | AID 2557; in the data active = inhibition above about 50%
Target sequence (P13612 whole entry, looked up): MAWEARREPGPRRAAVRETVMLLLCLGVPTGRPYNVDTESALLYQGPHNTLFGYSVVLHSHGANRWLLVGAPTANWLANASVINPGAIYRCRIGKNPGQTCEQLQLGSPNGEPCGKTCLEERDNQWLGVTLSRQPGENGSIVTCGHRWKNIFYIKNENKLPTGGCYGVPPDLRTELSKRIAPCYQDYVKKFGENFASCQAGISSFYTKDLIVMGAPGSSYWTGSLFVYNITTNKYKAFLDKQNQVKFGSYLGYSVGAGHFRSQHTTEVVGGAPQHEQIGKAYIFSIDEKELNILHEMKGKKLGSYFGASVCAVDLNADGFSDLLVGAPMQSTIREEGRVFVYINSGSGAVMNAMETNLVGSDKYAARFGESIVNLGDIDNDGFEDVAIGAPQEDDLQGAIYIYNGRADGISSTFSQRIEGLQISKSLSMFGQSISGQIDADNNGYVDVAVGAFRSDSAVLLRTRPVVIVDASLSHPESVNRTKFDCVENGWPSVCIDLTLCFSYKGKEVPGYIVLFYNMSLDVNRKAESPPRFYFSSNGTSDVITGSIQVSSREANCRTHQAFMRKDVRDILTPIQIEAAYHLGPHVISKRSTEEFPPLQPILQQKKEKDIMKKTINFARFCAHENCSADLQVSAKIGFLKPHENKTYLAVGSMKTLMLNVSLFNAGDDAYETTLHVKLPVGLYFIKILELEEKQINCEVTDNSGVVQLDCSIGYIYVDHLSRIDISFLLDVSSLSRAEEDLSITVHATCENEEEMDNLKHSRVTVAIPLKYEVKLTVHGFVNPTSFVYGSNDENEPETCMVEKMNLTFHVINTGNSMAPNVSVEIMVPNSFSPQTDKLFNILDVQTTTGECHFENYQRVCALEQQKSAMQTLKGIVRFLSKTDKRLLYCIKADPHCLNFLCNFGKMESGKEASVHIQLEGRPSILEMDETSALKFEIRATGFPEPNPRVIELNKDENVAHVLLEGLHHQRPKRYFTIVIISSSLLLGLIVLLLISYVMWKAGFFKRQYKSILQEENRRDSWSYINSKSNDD
CHT inh: inhibitors of human choline transporter CHT. Q9GZV3. CHT-expressing cells, membrane potential dye, choline response; stronger effect = lower value. AID 488975. hit rate 0.86% among 310,000. B-score at 10 µM;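 active = B-score over 3 SD under the library average, and starting fluorescence ratio not unusually high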;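 also: choline stimulus applied at its EC90 after an EC20 pre-addition; B-score computed on integrated fluorescence ratio after choline addition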
CHT allo act: allosterically activates the human high affinity choline transporter; Q9GZV3; CHT-expressing cells, membrane potential dye, choline EC20; stronger effect = higher value; LV-AA mutant CHT in HEK293 cells; B-score at 10 µM; hit rate 0.49% among 310,000; AID 488977;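 active = initial fluorescence not abnormally high and integrated response B-score, plate-corrected, over 3 SD above library mean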
AI-2 QS modul: modulators of Vibrio harveyi AI-2 quorum sensing system | Vibrio harveyi JMH597 AI-2 luminescence/OD600 ratio, 9 h; stronger effect = lower value; strain lacks LuxN and CqsS sensors; 0 = neutral-control median | activity change, % at 7.5 µM | hit rate 0.4% among 300,000; in the data active = activity change below about -75%, passing the limit was not always enough; inconclusive = no clear call, values can overlap the other calls;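 also: luminescence divided by OD600 gain over 9 h not by final OD600 alone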
Platelet DG rel: platelet dense granule release activity | inhibition, %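 (compounds screened at 7.5 µM in platelet-rich plasma)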 | human platelet-rich plasma, SFLLRN dense granule ATP release, luminescence | hit rate 0.22% among 300,000 | AID 1663;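 active = mean replicate score, as percent of positive control, at or above 50; inconclusive = mean below 50 but at least one replicate at or above 50; inactive = mean and every replicate below 50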
JMH597 growth rt: retest Vibrio harveyi JMH597 growth inhibition | shares compounds with AI-2 QS modul | OD600 absorbance, 9 h; lacks LuxN and CqsS sensors | growth inhibition, % at 7.5 µM | hit rate 1% among 750 | AID 2726;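 active = every replicate shows growth inhibition above 50%; inconclusive = at least half, but not all, replicates pass that cutoff; inactive = fewer than half of replicates pass it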
BB721 lum counter: retest counter-screen: lowers luminescence of constitutive-QS Vibrio harveyi BB721 | 9 h | inhibition, % at 7.5 µM | shares compounds with AI-2 QS modul | hit rate 95% among 750;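 active = inhibition above about 80% in every replicate, not just on average, limit read from the data; inconclusive = at least half of replicates past the limit, but not all; inactive = fewer than half of replicates past the limit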
BB721 growth rt: retest Vibrio harveyi BB721 growth inhibition | shares compounds with AI-2 QS modul | OD600 absorbance, 9 h | growth inhibition, % at 7.5 µM | hit rate 3% among 750 | AID 2728;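 active = every replicate shows growth inhibition above 50%; inconclusive = at least half but not all replicates above 50% inhibition; inactive = under half of replicates above 50% inhibition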
AI-2 QS JMH597: Vibrio harveyi AI-2 signaling luminescence modulation – JMH597 strain, confirmation. shares compounds with AI-2 QS modul. Vibrio harveyi JMH597 AI-2 quorum sensing luminescence, 9 h; luxN and CqsS knockout, AI-2 only. inhibition, % at 7.5 µM. hit rate 97% among 750;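 active = every replicate shows more than 75% inhibition of signal versus neutral control wells; inconclusive = half to three quarters of replicates exceed 75% inhibition; inactive = fewer than half of replicates exceed 75% inhibition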
Each line names hits and unclear results; the compound was inactive in the other large screens (follow-up assays come after a bar, where shown).

CC1CCCN(C(=O)CCl)C1 (stereo unspecified)	VLA-4 inh 56
COc1ccc(OC)c(-n2c(O)c(C=Nc3c(C)n(C)n(-c4ccccc4)c3=O)c(=O)[nH]c2=O)c1	none
O=C(c1cc2cc(Br)ccc2[nH]1)N1CCC2(CC1)OCCO2	AI-2 QS modul inconclusive | JMH597 growth rt inactive | BB721 lum counter 94 | BB721 growth rt inactive | AI-2 QS JMH597 96
Cc1ccc2c(c1)N(C(=O)CCC(=O)N1CCC3(CC1)OCCO3)CC(C)O2 (stereo unspecified)	none
CCC(=NCc1cccnc1)c1c(O)n(-c2ccc(Cl)cc2)c(=O)[nH]c1=O	none
Cc1ccc(O)c(CN2CCN(c3ccccc3)CC2)c1	AI-2 QS modul -79 | JMH597 growth rt inactive | BB721 lum counter 85 | BB721 growth rt inactive | AI-2 QS JMH597 91
CCN(CC)C(=O)c1ccc(NC(=O)Cn2nc(C)c3ccccc3c2=O)cc1	AI-2 QS modul -88 | JMH597 growth rt inactive | BB721 lum counter 94 | BB721 growth rt inactive | AI-2 QS JMH597 96
N#CSCC(=O)N1c2ccccc2CCc2ccccc21	AI-2 QS modul -76
O=[N+]([O-])c1ccc(N2CCNCC2)cc1NC1CC1	CHT allo act 6.4
CN1C(=O)/C(=C\c2ccc(Br)s2)C(=O)NC1=S	AI-2 QS modul inconclusive
Cc1ccc(-n2nc(C)c(C3C(C#N)=C(N)Oc4c3c(=O)oc3ccccc43)c2Cl)cc1 (stereo unspecified)	none (no result: VLA-4 inh, CHT inh, CHT allo act)
C=C[C@@H]1C[C@@]1(C)[C@@H](NP(=O)(c1ccccc1)c1ccccc1)c1ccccc1	none
Cn1cnnc1Sc1cc(N2CCNCC2)ccc1[N+](=O)[O-]	none
O=[N+]([O-])c1ccc(N2CCNCC2)cc1N1CCCCC1	none
COc1ccc(/C=N/N=C(/N)N[N+](=O)[O-])c(OC)c1	Platelet DG rel 121
Cc1cc(NCCN)nc2ccccc12	CHT allo act 11
CN[C@H]1C[C@H]2O[C@@](C)([C@H]1OC)n1c3ccccc3c3c4c(c5c6ccccc6n2c5c31)C(=O)NC4	CHT inh -5.3
COC(=O)[C@]12OC[C@]34C([C@@H](O)[C@@H]1O)[C@]1(C)CC(=O)C(O)=C(C)[C@@H]1C[C@H]3OC(=O)[C@H](O)[C@@H]24 (stereo partly specified)	HIF activator 21 (no result: VLA-4 inh)
COc1cc2c(c(OC)c1OC)-c1ccc(O)cc1[C@@H](NC(C)=O)CC2	CHT allo act 8
O=C1NC(=S)NC(=O)C1=Cc1ccc(Br)s1	AI-2 QS modul -87
Cc1nc2ccccc2c(=O)n1/N=C/c1cc(Br)cc(Br)c1O	HIF activator 181
C/C=C(\C)C(=O)OC1C(C)=C2C(C1OC(=O)CCCCC)C(C)(OC(C)=O)CC(OC(=O)CCC)C1(O)C2OC(=O)C1(C)O (stereo unspecified)	CHT allo act 8
COc1ccc(-n2c(/C=C3\C(=O)Nc4ccccc43)nc3ccccc3c2=O)cc1	none
CN1C(=O)COc2c(C(=O)NC3CN4CCC3CC4)cc(Cl)cc21 (stereo unspecified)	CHT allo act 8.9
Cn1ncnc2c(=O)n(C)c(=O)nc1-2	AI-2 QS modul -81
CCNc1cc(N2CCNCC2)ccc1[N+](=O)[O-]	CHT allo act 7.3
Cc1[nH]c2ccccc2c1C(=O)C(=O)N1CC2CC(C1)c1cccc(=O)n1C2 (stereo unspecified)	none
Cc1ccc(-n2c(CNCc3ccc(F)cc3)nc3ccccc3c2=O)cc1	none
O=c1[nH]c(O)c(/C=C2\C=NN=C2c2ccccc2)c(=O)[nH]1	none
N/C(=N\N=C/c1ccc(-c2ccc(O)c(C(=O)O)c2)o1)N[N+](=O)[O-]	none
C[C@]12C[C@H](O)[C@@H](O)CC1=CCC1C2CC[C@@]2(C)C1CC[C@@H]2O (stereo partly specified)	none (no result: HIF activator, CHT inh, CHT allo act, AI-2 QS modul, Platelet DG rel)
CCOP(=S)(OCC)Oc1nc(Cl)c(Cl)cc1Cl	none (no result: HIF activator, CHT inh, CHT allo act, AI-2 QS modul, Platelet DG rel)
O=C(CSC1c2ccccc2-c2ccccc21)N/N=C/c1ccccc1O	HIF activator 9.9
O=[N+]([O-])NC1=NCN(Cc2ccco2)CN1Cc1ccco1	none
CC1CCCN(C(=O)CN2C3CCC2CC(O)(c2ccc(F)cc2)C3)C1 (stereo unspecified)	none
O=C(NC1CC1)C1CSC(c2cccnc2)=N1 (stereo unspecified)	none
C/C(O)=C(\C#N)C(=O)Nc1cc(Br)ccc1Br	none (no result: HIF activator, AI-2 QS modul, Platelet DG rel)
CCN(CC)CCNCc1nc2ccccc2c(=O)n1-c1ccc(F)cc1	HIF activator 60
COc1ccc2c(c1)/C(=C/c1cnc[nH]1)C(=O)N2	HIF activator 9.9, CHT allo act 8.8
COc1ccc(CNCCc2cccc(F)c2)c2ccccc12	CHT inh -7.2
CCN(CC)C(=O)c1ccc(NC(=O)c2ccc(-c3nn(C)c(=O)c4ccccc34)cc2)cc1	none
c1ccc(CC(NCc2ccco2)c2ccccc2)cc1 (stereo unspecified)	none
Cc1ccsc1C(=O)C1CCCN(Cc2cnc(N3CCOCC3)s2)C1 (stereo unspecified)	none
CN1CCN(c2c(C#N)c(C(F)(F)F)nn2C)CC1	none
CC/C(=C\C=C\[C@@H]1C=C[C@@H]2CCC[C@H]2[C@@H]1C(=O)c1ccc[nH]1)[C@@H]1O[C@@H]([C@@H](C)C(=O)O)CC[C@@H]1C	CHT inh -5.5
O=C1/C(=C/c2ccccc2)C[C@@]2(O)[C@H]3Cc4ccc(O)c5c4[C@@]2(CCN3CC2CC2)C1O5 (stereo partly specified)	none (no result: HIF activator, CHT inh, CHT allo act, AI-2 QS modul, Platelet DG rel)
C=C(C)CN1CC[C@]23c4c5ccc(O)c4O[C@H]2c2[nH]c4ccccc4c2C[C@@]3(O)C1C5	CHT inh -5.3
COc1cc(OC)c(OC)cc1CNCCc1cccc(F)c1	none
FC(F)(F)c1ccc2c(c1)NP(=S)(N1CCOCC1)c1nccn1-2 (stereo unspecified)	HIF activator 69
COC(=O)C1=Nc2ccccc2/C1=C\c1c(O)n(-c2cc(OC)ccc2OC)c(=O)[nH]c1=O	HIF activator 548

Bioassay records from PubChem.
